Measured values published in PubChem BioAssay (NCATS).
Results filed as inconclusive are left out. Calls of active or inactive are those of the source. Unless noted, calls follow the shape of the dose curve; as a rule, active = well fitted curve in the direction sought with a large enough effect; inconclusive = small, poorly fitted or top-dose-only effect, or another doubt; inactive = no such curve, though single readings can be large; an effect the other way counts as inactive or inconclusive.

Assays:
[1] = Cell Viability - BJ (AID 421; calls by dose curve;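 also: potency is read from the fitted curve at half-maximal effect; cells exposed to compound for 40 hours at 37 °C before readout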); details: BJ fibroblast viability, qHTS
In short: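 Cytotoxicity as drop in intracellular ATP (CellTiter-Glo, 20 min RT) after 40 hr compound exposure of BJ fibroblasts at 37 °C. Titrations scaled between DMSO and 100 uM tamoxifen, Hill-fitted for AC50.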

[2] = Cell Viability - Hek293 (AID 427;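 active = compounds whose dose-response curve shows a full or clear partial loss of cell viability, called from curve shape rather than a numeric limit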;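 also: potency is read from the fitted curve at half-maximal effect; cells exposed to compound for 40 hours at 37 °C before reading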); details: qHTS
In short: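 Luminescent ATP content (CellTiter-Glo, 20 min at room temperature) was measured after a 40 hr, 37 °C compound exposure of HEK293 cells. AC50 values came from Hill-equation fits of qHTS concentration-response data normalized to DMSO and 100 uM tamoxifen.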

[3] = Cell Viability - HepG2 (AID 433; calls by dose curve;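 also: potency is read from the fitted curve at half-maximal effect; potency for ATP loss meaning cytotoxicity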); details: qHTS
In short: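 In this qHTS format, a 40 h, 37 °C compound incubation of HepG2 cells in complete medium precedes a 20 min CellTiter-Glo step at room temperature. Tamoxifen and doxorubicin serve as positive controls; Hill-equation fits yield AC50.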

[4] = Cell Viability - MRC5 (AID 434; calls by dose curve;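 also: potency is read from the fitted curve at half-maximal effect; potency reflects cytotoxicity seen as loss of intracellular ATP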); details: MRC5 lung fibroblast viability, qHTS
In short: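 MRC5 normal human lung fibroblasts (1500/well) were treated with compounds for 40 hr at 37 °C in complete medium, and viable cells were measured as intracellular ATP by CellTiter-Glo luminescence. AC50 came from Hill fits, normalized to DMSO and 100 uM tamoxifen.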

[5] = molecular target: Mitogen-activated protein kinase 10 (Mus musculus) (UniProt Q61831); assay: JNK3 AlphaScreen Assay (AID 530; active = well fitted curve in either direction with a large enough effect, not every such curve was filed as active;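 also: kinase came from lysate of stimulated human HepG2 cells; signal reports phosphorylation of biotinylated GST-cJun 1-79 at Ser73 with 10 µM ATP; series mostly up to about 57 µM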)
In short: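 JNK3 came from HepG2 lysates pre-activated with IL-1beta and TNF-alpha and phosphorylated biotinylated GST-cJun (1-79) at 10 uM ATP, pH 7.6, room temperature. Compounds were titrated. AlphaScreen signal used anti-phospho-cJun (Ser73) antibody.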

[6] = Cell Viability - HUV-EC-C (AID 542); also: nearly all actives have a fitted effect of over 35% in size
In short: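 HUV-EC-C normal human vascular endothelial cells, 1000 cells/well, pre-incubated 5 hr at 37 °C, then exposed to compounds for 40 hr at 37 °C in complete medium. Viability measured as intracellular ATP by CellTiter-Glo luminescence; AC50 from Hill fits.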

[7] = Cell Viability - SH-SY5Y (AID 544); also: nearly all actives have a fitted effect of over 55% in size
In short: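 Human neuroblastoma SH-SY5Y cells (1500/well) in complete medium were exposed to compounds for 40 hr at 37 °C; intracellular ATP was then quantified by CellTiter-Glo luminescence after 20 min at room temperature. AC50 came from Hill-equation concentration-response fits.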

[8] = Cell Viability - Mesenchymal (AID 546);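 also: cells exposed to compound for 40 hours before reading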
In short: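 Normal human renal glomerulus-derived kidney mesenchymal cells, 1000 per well in complete medium, were treated with compounds for 40 hr at 37 °C. Viability was read as intracellular ATP by CellTiter-Glo luminescence; AC50 values came from Hill-equation fits of qHTS concentration-response data.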

[9] = Cellular Toxicity (caspase-3) HepG2 (AID 654);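 also: cells exposed to compound for 16 hours before reading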
In short: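 HepG2 cells (1500/well) in complete medium were treated with compounds for 16 hr at 37 °C. Caspase-3/7 activity was then read as luminescence from peptide-aminoluciferin cleavage. AC50 came from Hill fits, normalized to DMSO and 100 uM tamoxifen.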

[10] = Cellular Toxicity (caspase-3) Jurkat (AID 655);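 also: cells exposed to compound for 16 h at 37 °C before reading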
In short: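 qHTS in human Jurkat T-cell leukemia line: 16 hr compound treatment at 37 °C, caspase-3/7 activity measured by Caspase-Glo luminescence. AC50 derived from Hill equation.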

[11] = Cellular Toxicity (caspase-3) HUV-EC-C (AID 656)
In short: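 Concentration-dependent caspase 3/7 induction was assessed in HUV-EC-C cells exposed for 16 hours. Data scaled between DMSO and tamoxifen (100 uM) controls.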

[12] = Cellular Toxicity (caspase-3) SHSY5Y (AID 657)
In short: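 Readout: caspase-cleaved peptide-aminoluciferin substrate driving luciferase light in SH-SY5Y neuroblastoma cells after 16 h treatment. Response normalized to DMSO and 10 uM staurosporine controls.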

[13] = Cellular Toxicity (caspase-3) BJ (AID 658)
In short: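 Luminescent aminoluciferin-substrate cleavage reports caspase 3/7 activity in normal human BJ fibroblasts after 16 hr compound exposure at 37 °C. Normalized to DMSO (basal) and 10 uM staurosporine (100%); AC50 from Hill fit of concentration-response.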

[14] = Cellular Toxicity (caspase-3) MRC-5 (AID 659)
In short: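 Luminescence from caspase-cleaved aminoluciferin substrate (Caspase-Glo 3/7, 1 hr RT) reports caspase 3/7 activity in MRC-5 lung fibroblasts after 16 hr compound exposure. Normalized to DMSO basal and 10 uM staurosporine as 100%; AC50 from Hill fits.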

[15] = Cellular Toxicity (caspase-3) Mesangial (AID 660);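 also: cells exposed to compound for 16 h before the caspase read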
In short: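 Human renal glomerular mesangial cells (1000/well) were treated with compounds for 16 h at 37 °C in complete medium, then caspase 3/7 activity was read by Caspase-Glo luminescence. Data were normalized to DMSO and 100 uM tamoxifen; AC50 from Hill fits.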

[16] = Cellular Toxicity (caspase-3) SK-N-SH (AID 661)
In short: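 SK-N-SH human neuroblastoma cells (1500/well) were treated with compounds for 16 hr at 37 °C in complete medium; caspase 3/7 activity was read by Caspase-Glo luminescence. AC50 came from Hill fits of data normalized to DMSO and 10 uM staurosporine.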

[17] = Cellular Toxicity (caspase-3) H-4-II-E (AID 663);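 also: cells exposed to compound for 16 hr before readout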
In short: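 Luminescence from caspase-cleaved aminoluciferin substrate, read 20 min after reagent addition, reports caspase 3/7 activation in rat H-4-II-E cells after 16 hr compound exposure. Normalized to DMSO (basal) and 100 uM tamoxifen (100%); AC50 from Hill fits.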

[18] = Cellular Toxicity (caspase-3) Hek293 (AID 664);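 also: cells exposed to compound for 16 h at 37 °C before readout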
In short: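 HEK293 cells were exposed to compounds in complete medium for 16 hr at 37 °C, then caspase-3/7 activity was read by Caspase-Glo 3/7 luminescence after 20 min at room temperature. Data normalized to DMSO and 100 uM tamoxifen; AC50 from Hill fits.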

[19] = Cellular Toxicity (caspase-3) N2a (AID 665);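 also: compound exposure lasted 16 h at 37 °C before readout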
In short: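 Mouse N2a neuroblastoma cells (1500/well) were treated with compounds for 16 h at 37 °C, then caspase-3/7 activity was read by Caspase-Glo luminescence after 1 h at room temperature. Data were normalized to DMSO and 10 uM staurosporine; AC50 from Hill fits.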

[20] = molecular target: Cytochrome P450 3A4 (Homo sapiens) (UniProt P08684); assay: qHTS Assay for Inhibitors and Substrates of Cytochrome P450 3A4 (AID 884); also: series mostly up to about 57 µM; nearly all actives have a fitted effect of over 50% in size
In short: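 20 nM human CYP3A4 with 25 uM Luciferin-PPXE (at KM) in 200 mM KPO4, preincubated 10 min with compound; NADPH regeneration started a 60 min RT reaction. Luciferin detected by luminescence, normalized to 57 uM ketoconazole as full inhibition.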

[21] = Confirmation and Secondary Assay for Modulators of Hemoglobin Beta Chain Splicing at IVS2 654 locus (AID 910);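 also: per-well total GFP intensity by laser scanning cytometry after 2-day treatment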
In short: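 HeLa cells stably carrying EGFP interrupted by mutant beta-globin IVS2-654 intron (CMV-driven) were treated with compound for 2 days at 37C; corrected splicing was scored as total peak GFP intensity per well (488 nm excitation, 500-520 nm emission).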

[22] = Cell Viability - LYMP2-001 (AID 921); also: series mostly up to about 92 µM; nearly all actives have a fitted effect of over 70% in size
In short: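 A lymphoblastoid cell line of human origin was treated with library compounds across a concentration series for 24 hours, and viable cell number was estimated from ATP-driven luciferase light output. Hill modeling gave AC50.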

[23] = Confirmation and Secondary Assay for Modulators of Hemoglobin Beta Chain Splicing at IVS2 705 locus (AID 930);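 also: HeLa cells stably expressing the EGFP-705 splicing reporter; GFP fluorescence per well restored by corrected splicing of the IVS2-705 intron in EGFP; series mostly up to about 46 µM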
In short: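 Fluorescence gain (488 nm laser, 500-520 nm PMT) reflects restored correct splicing of a mutant IVS2-705 intron inside EGFP in stably transfected HeLa cells after 2-day compound treatment.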

[24] = MultiTox-Fluor Cytotoxicity Assay - LYMP1-001 - Dead Cells (AID 946)
In short: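 Cytotoxicity as increased dead-cell protease fluorescence (bis-AAF-R110, 485/520 nm), read 60 min after MultiTox-Fluor reagent. Human lymphoblastoid line exposed 16 h; Hill-fitted AC50, with DMSO as 0% and 15 uM tetraoctylammonium bromide as 100%.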

[25] = Cell Viability - LYMP1-002 - Assay at 16 hr (AID 948)
In short: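 In this qHTS, lymphoblastoid LYMP1-002 cells (human) receive compounds for 16 hr at 37 C. Viability is taken from CellTiter-Glo ATP luminescence, and AC50 derives from standard Hill fits.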

[26] = MultiTox-Fluor Cytotoxicity Assay - LYMP1-002 - Live Cells (AID 955)
In short: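 Human lymphoblastoid LYMP1-002 cells, 2500/well in complete medium, rested 5 hr at 37 C, then exposed to compounds for 16 hr at 37 C. Live-cell protease cleavage of GF-AFC read by fluorescence (Ex/Em 405/510) after 60 min at room temperature; AC50 from Hill fits.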

[27] = MultiTox-Fluor Cytotoxicity Assay - LYMP1-003 - Dead Cells (AID 961); also: nearly all actives have a fitted effect of over 70% in size
In short: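 Dead-cell protease release, detected as bis-AAF-R110 fluorescence at 485/520 nm, was measured in LYMP1-003 cells after 16 h compound treatment at 37 C. AC50 values came from Hill-modeled qHTS curves normalized to DMSO (0%) and 15 uM tetraoctylammonium bromide (100%).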

[28] = MultiTox-Fluor Cytotoxicity Assay - LYMP1-003 - Live Cells (AID 962);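 also: cytotoxic hits lower the live-cell protease signal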
In short: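 LYMP1-003 human lymphoblastoid cells (2500/well) in complete medium were preincubated 5 hr at 37 C, then exposed to compounds for 16 hr at 37 C. Live-cell protease cleavage of GF-AFC read by fluorescence (Ex/Em 405/510); AC50 from Hill fits.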

[29] = Cell Viability - LYMP1-003 - Assay at 24 hr (AID 963)
In short: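 Human lymphoblastoid LYMP1-003 cells (2500/well) were rested 5 hr at 37 C, then exposed to compounds in complete medium for 24 hr at 37 C. Cellular ATP was quantified by CellTiter-Glo luminescence, and AC50 values came from Hill fits of concentration-response data.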

[30] = Cell Viability - LYMP1-003 - Assay at 40 hr (AID 964); also: series mostly up to about 92 µM; nearly all actives have a fitted effect of over 60% in size
In short: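 Human lymphoblastoid LYMP1-003 cells, 2500/well in complete medium, rested 5 hr at 37 C, then exposed to compounds for 40 hr at 37 C. Viability read as intracellular ATP by CellTiter-Glo luminescence; AC50 from Hill fits of concentration-response data.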

[31] = Cell Viability - LYMP2-003 (AID 965);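 also: cells exposed to compounds for 24 h before reading; nearly all actives have a fitted effect of over 50% in size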
In short: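 qHTS, human lymphoblastoid line, 2500 cells/well, complete medium. 24 h drug, 37 C. ATP-based luminescent readout; Hill-fit AC50.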

[32] = Cell Viability - LYMP2-004 (AID 966); also: nearly all actives have a fitted effect of over 65% in size
In short: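 Human lymphoblastoid cells (2500/well) in complete medium were treated with compounds for 24 hr at 37 C, then intracellular ATP was measured by CellTiter-Glo luminescence. AC50 values came from Hill-equation fits of concentration-response data.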

[33] = Cell Viability - LYMP2-005 (AID 967); also: series mostly up to about 92 µM
In short: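 Luciferase-based ATP quantitation served as the viability measure in human lymphoblastoid LYMP2-005 cells exposed to test compounds for 24 h at 37 C in complete culture medium. Potency (AC50) was obtained by fitting concentration-response curves with the Hill equation.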

[34] = Cell Viability - LYMP2-009 (AID 968); also: series mostly up to about 92 µM; nearly all actives have a fitted effect of over 55% in size
[35] = Cell Viability - LYMP2-011 (AID 969); also: nearly all actives have a fitted effect of over 60% in size
In short: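 Human lymphoblastoid cells (2500/well) were plated in complete medium, preincubated 5 hr at 37 C, then exposed to compounds for 24 hr at 37 C. Intracellular ATP was read by CellTiter-Glo luminescence, and AC50 came from Hill-equation concentration-response fits.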

[36] = Cell Viability - LYMP2-013 (AID 970); also: series mostly up to about 92 µM; nearly all actives have a fitted effect of over 55% in size
In short: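 Human lymphoblastoid cells, 2500/well, were preincubated 5 hr at 37 C, then treated with compounds for 24 hr at 37 C in complete medium. Intracellular ATP was read by CellTiter-Glo luminescence; AC50 from Hill-equation fits of concentration-response data.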

[37] = Cell Viability - LYMP2-015 (AID 971); also: nearly all actives have a fitted effect of over 55% in size
In short: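 Human lymphoblastoid cells (2500/well) in complete medium were preincubated 5 hr at 37 C, then compound-treated 24 hr at 37 C. Intracellular ATP was read by CellTiter-Glo luminescence after 30 min at room temperature; AC50 came from Hill-equation concentration-response fits.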

[38] = Cell Viability - LYMP2-017 (AID 972)
In short: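 Human lymphoblastoid cells (2500/well) were seeded in complete medium, held 5 hr at 37 C, then exposed to compounds for 24 hr at 37 C. Intracellular ATP was read by CellTiter-Glo luminescence after 30 min at room temperature, with AC50 values from Hill-equation fits.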

[39] = Cell Viability - LYMP2-019 (AID 973); also: nearly all actives have a fitted effect of over 55% in size
In short: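 Human lymphoblastoid cells were seeded at 2500 cells/well, preincubated 5 hr at 37 C, then exposed to compounds for 24 hr at 37 C in complete medium. Intracellular ATP was measured by CellTiter-Glo luminescence; AC50 from Hill fits.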

[40] = Cell Viability - LYMP2-021 (AID 974)
In short: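 Human lymphoblastoid cells (2500/well) were preincubated 5 hr at 37 C, then exposed to compounds for 24 hr at 37 C in complete medium. Intracellular ATP was read by CellTiter-Glo luminescence; AC50 came from Hill-equation fits of concentration-response data.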

[41] = Cell Viability - LYMP2-023 (AID 975)
In short: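 Human lymphoblastoid cells (2500/well) were preincubated 5 hr at 37 C, then exposed to compounds for 24 hr at 37 C in complete medium. Cellular ATP was read by CellTiter-Glo luminescence, and AC50 came from Hill-equation fits.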

[42] = Cell Viability - LYMP2-002 (AID 977); also: series mostly up to about 92 µM
In short: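 Luminescent ATP readout (CellTiter-Glo, 30 min room temperature) after 24 h compound exposure at 37 C of a human lymphoblastoid line, 2500 cells/well. AC50 values derived by standard Hill fitting of qHTS concentration-response data.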

Measured: Potency

Cytochrome P450 3A4 (Homo sapiens), sequence (P08684 whole entry, looked up): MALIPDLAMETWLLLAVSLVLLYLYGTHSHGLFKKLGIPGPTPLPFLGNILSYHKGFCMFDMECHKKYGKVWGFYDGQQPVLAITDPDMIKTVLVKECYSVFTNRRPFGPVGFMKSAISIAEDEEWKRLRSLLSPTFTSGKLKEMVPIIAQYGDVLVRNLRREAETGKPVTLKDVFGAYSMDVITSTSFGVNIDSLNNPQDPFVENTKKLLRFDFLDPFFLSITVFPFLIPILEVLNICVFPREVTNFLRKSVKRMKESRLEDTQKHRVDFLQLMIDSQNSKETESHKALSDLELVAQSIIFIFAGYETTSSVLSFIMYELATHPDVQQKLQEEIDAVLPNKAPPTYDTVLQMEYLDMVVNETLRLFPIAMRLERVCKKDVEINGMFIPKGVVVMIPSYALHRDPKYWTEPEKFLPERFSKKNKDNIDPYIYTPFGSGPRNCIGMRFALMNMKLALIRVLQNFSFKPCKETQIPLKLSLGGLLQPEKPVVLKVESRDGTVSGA

O=C(Nc1ccccc1)Nc1ccccc1
inactive: [1] > 92 µM | [2] > 92 µM | [3] > 92 µM | [4] > 92 µM | [5] | [6] | [7] | [8] | [9] | [10] | [11] | [12] | [13] | [14] | [15] | [16] | [17] | [18] | [19] | [20] | [21] | [22] | [23] | [24] | [25] | [26] | [27] | [28] | [29] | [30] | [31] | [32] | [33] | [34] | [35] | [36] | [37] | [38] | [39] | [40] | [41] | [42]
